An excerpt weighted towards active compounds, which were near 3.5% of everything screened.
Mcl1 Bid PPI: disrupts binding of human Mcl-1 to Bid peptide; Q07820; TR-FRET Mcl-1/Bid-Dy647 peptide binding, 1536-well; inhibition, % at 21.7 µM; 220,000 tested, 0.97% active; AID 1021;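 active = compounds that cut the binding signal by more than half at the single screening dose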;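 also: His-tagged Mcl-1 with europium anti-His antibody binding Bid BH3 peptide; 0% = Mcl-1 plus peptide wells and 100% = peptide-only wells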
Target sequence (Q07820 whole entry, looked up): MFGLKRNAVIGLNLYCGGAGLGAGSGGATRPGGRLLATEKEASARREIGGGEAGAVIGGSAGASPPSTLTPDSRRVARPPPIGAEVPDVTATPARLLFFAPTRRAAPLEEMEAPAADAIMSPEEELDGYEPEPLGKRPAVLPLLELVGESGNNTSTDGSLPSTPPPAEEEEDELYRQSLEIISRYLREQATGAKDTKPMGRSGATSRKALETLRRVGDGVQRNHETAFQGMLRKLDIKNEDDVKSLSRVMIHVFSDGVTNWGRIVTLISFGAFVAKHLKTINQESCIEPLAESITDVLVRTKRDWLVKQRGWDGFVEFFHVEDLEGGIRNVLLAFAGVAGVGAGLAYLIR
Mcl1-Noxa inh: Mcl-1/Noxa interaction inhibition; Q07820; TR-FRET Mcl-1/Noxa peptide binding, 2 h; inhibition, % at 21.7 µM; 220,000 tested, 1.5% active; AID 1022;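 active = compounds that cut the protein-peptide binding signal by more than 50% relative to plate controls in a single-dose test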;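 also: His-tagged Mcl-1 with rhodamine Noxa BH3 peptide and terbium anti-His antibody; 0% = Mcl-1 plus Noxa peptide wells and 100% = peptide-only wells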
eIF4E-4G inh: eIF4E/eIF4G interaction inhibition in translation initiation. 220,000 tested, 0.37% active. P63073+Q04637. TR-FRET eIF4E-eIF4GI(517-606) binding, 2 h. inhibition, % at 21.7 µM. AID 782;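 active = inhibition above about 30%, limit read from the data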;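 also: 0% = full FRET control wells and 100% = background wells lacking eIF4GI fragment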
Hck Nef HTS: inhibitors of human Hck kinase activated by Nef; P08631; Recombinant Hck-YEEI plus Nef, Z-Lyte FRET kinase assay; inhibition, % at 20 µM; 220,000 tested, 0.68% active;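 active = Hck-Nef kinase inhibition above about 50%, limit read from the data; inactive = inhibition below that limit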;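 also: 0% = DMSO with Hck plus Nef and 100% = Hck alone without Nef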
14-3-3 Bad PPI: disrupts binding of bovine 14-3-3 zeta to phospho-Bad peptide. P63103. TR-FRET 14-3-3zeta/Dy647-pBad peptide displacement, 1 h. inhibition, % at 21.7 µM. 220,000 tested, 0.71% active;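 active = inhibition above about 70%, limit read from the data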;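 also: 0% = full 14-3-3 plus peptide FRET controls and 100% = background without 14-3-3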
Target sequence (P63103 whole entry, looked up): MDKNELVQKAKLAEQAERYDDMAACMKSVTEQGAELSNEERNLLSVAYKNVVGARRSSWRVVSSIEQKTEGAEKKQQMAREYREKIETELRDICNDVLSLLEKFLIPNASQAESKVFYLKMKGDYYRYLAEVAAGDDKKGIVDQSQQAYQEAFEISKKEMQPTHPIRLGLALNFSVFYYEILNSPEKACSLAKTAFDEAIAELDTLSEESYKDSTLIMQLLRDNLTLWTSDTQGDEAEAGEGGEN
Bim-Mcl-1: disrupts Bim peptide binding to human Mcl-1; Q07820; Bead-based flow cytometry, Bim peptide-Mcl-1 binding; inhibition, % at 10 µM; 190,000 tested, 0.1% active; AID 1009; in the data active = inhibition above about 40%;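 also: 0% = no compound tracer wells and 100% = peptide blocker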
* marks the source's active call; other numbers are inactive results; x = no result given.

SMILES | Mcl1 Bid PPI | Mcl1-Noxa inh | eIF4E-4G inh | Hck Nef HTS | 14-3-3 Bad PPI | Bim-Mcl-1
O=C(COC(=O)c1ccc(NS(=O)(=O)c2cccs2)cc1)Nc1nc2c(F)c(F)c(F)cc2s1 | 29 | 71* | 15 | 4 | 10 | 0
COc1cc2c(cc1OC)C(C(=O)NCCN(C)C)C(c1cccs1)N(C)C2=O (stereo unspecified) | -9 | 13 | 6 | 2 | -5 | -6
CCN(CC)c1ccc2cc(C(N)=O)c(=O)oc2c1 | -8 | 0 | -1 | 123* | -2 | -4
c1ccc(-n2nnc3cnccc32)cc1 | 1 | -13 | 31* | 0 | -2 | -1
COc1ccc(-c2csc(Nc3ccc(S(=O)(=O)Nc4cc(C)on4)cc3)n2)cc1C | -30 | 51* | 2 | 26 | 2 | 0
CCOC(=O)Nc1nnc(-c2cccc(OC)c2)s1 | 16 | 11 | -3 | 0 | 32 | 0
O=c1cc(-c2ccc([N+](=O)[O-])cc2)nc2cc(-c3ccc(F)cc3)[nH]n12 | -46 | 65* | 13 | 1 | 1 | 0
CCCC12CN3CC(CCC)(CN(C1)C3c1ccco1)C2=O (stereo unspecified) | -5 | 23 | 1 | 7 | 1 | x
CCS(=O)(=O)c1nn2c(N)c(/C=C3/C=CC(=O)C(OC)=C3)c(=O)nc2s1 | -42 | 58* | 5 | -5 | -6 | 0
CCOC(=O)C1=C(C)NC(SC)=C(C#N)C1CC(C)C (stereo unspecified) | -26 | 3 | 44* | 17 | -3 | x
C=CCOc1ccc(C=Nc2ccc(Cl)cc2)c(O)c1 | -34 | 9 | 10 | 5 | -2 | -2
COc1ccc(/C=C2\SC(=O)N=C2N)cc1OC | -7 | 11 | -5 | 4 | -19 | 1
COc1cc(O)c(CC=C(C)C)c(O)c1C(=O)CCc1ccc(O)cc1 | -15 | 20 | -16 | 33 | -1 | x
O=C(Nc1ccc(F)cc1)c1nc[nH]c1C(=O)Nc1ccc([N+](=O)[O-])cc1 | 62* | 62* | 13 | 6 | 52 | -1
CC(C)(C)C1CCC(C(=O)OCC(=O)Nc2ccc3[nH]c(=O)[nH]c3c2)CC1 (stereo unspecified) | 8 | 59* | 2 | 0 | -1 | -1
Cc1ccc(CNC(=O)c2ccc(N(C)C)cc2)cc1 | -34 | 12 | -2 | 27 | -13 | -3
CCOc1cc(/C=C2/SC(=S)NC2=O)ccc1OC(=O)c1ccco1 | -4 | 57* | 4 | 27 | 2 | -6
CCCc1cc(NCc2ccccn2)n2c(nc3ccccc32)c1C#N | -5 | 2 | 0 | 2 | -4 | -16
O=c1[nH]cnc(O)c1C(c1ccc2c(c1)OCO2)c1c(O)nc[nH]c1=O | 2 | 0 | -4 | 23 | -21 | 0
Cc1ccc(Cn2c(=S)[nH]c3ccc(N4CCOCC4)cc3c2=O)o1 | -4 | 73* | 24 | 11 | 10 | 3
CC(C)Cc1cc(-c2ccco2)c(C#N)c(N)n1 | -16 | 0 | 3 | 4 | -9 | 48*
Cc1c2cnn(CC(=O)Nc3c(F)c(F)cc(F)c3F)c(=O)c2c(C)n1Cc1ccccc1F | -57 | 49 | 32* | 52* | 17 | -6
C/C(=N\OC(=O)C1CC1)C1CC1c1ccc(F)cc1 (stereo unspecified) | 5 | 14 | -1 | 11 | -3 | -1
CCc1cc(=O)oc2c(CN3CCCC3)c(O)c(Cl)cc12 | x | x | x | 102* | x | x
CC1=NN(c2ccccc2)C(=O)/C1=C\c1cn(-c2ccccc2)nc1C | 68* | -1 | -1 | 26 | -4 | -6
SMILES | Mcl1 Bid PPI | Mcl1-Noxa inh | eIF4E-4G inh | Hck Nef HTS | 14-3-3 Bad PPI | Bim-Mcl-1
CCOC(=O)C1CCCCN1Cc1cn(C)nc1-c1ccccc1F (stereo unspecified) | -14 | -13 | 1 | 18 | -5 | x
Cc1cccc(N/N=C/c2ccc(O)c(O)c2O)c1 | -189 | 53* | 6 | 8 | 17 | x
O=C(Nc1cc(S(=O)(=O)N2CCCCC2)ccc1O)c1ccccc1NS(=O)(=O)c1ccc(F)c(F)c1 | 12 | 36 | 2 | -2 | -9 | -3
O=C(N/N=C/c1ccc(-c2ccc(S(=O)(=O)Nc3ncccn3)cc2)o1)c1cc2ccccc2cc1O | 51* | 106* | -13 | 48 | 6 | 4
Nc1ccc(-c2nc3ccc(C(=O)O)cc3s2)cc1 | -37 | 57* | 0 | 115* | 10 | -12
O=C(c1ccco1)N1CCN(Cc2cccnc2)CC1 | 51* | -24 | 3 | 2 | 39 | 0
FC(F)(F)c1cc(-c2ccccc2)nc2nc(N3CCOCC3)sc12 | -13 | 0 | 0 | 8 | -20 | -1
COC(=O)c1ccc2nc(C)c(C)nc2c1 | 10 | -18 | 8 | 1 | 5 | 0
COc1ccc(/C=N\NC(=O)c2cc(O)c(O)c(O)c2)cc1CN1CCN(c2ccc(F)cc2)CC1 | -38 | 70* | 3 | 45 | 5 | 0
CCc1ccc(NC(=O)CCN2C(=O)c3cccnc3C2=O)cc1 | -15 | 11 | -8 | 0 | -12 | -3
CC(C)c1c(Cl)c(O)c(-c2ccccc2)c(=O)n1-c1ccc(F)cc1 | 57* | 31 | 23 | 10 | 88* | -1
Cc1ccc(COc2ccsc2C(=O)NN)cc1 | -11 | 1 | -1 | 16 | -8 | -4
O=C(COc1ccc(Cl)cc1)NNC(=O)CSc1nncs1 | -30 | 11 | -1 | 5 | -16 | 0
O=C(Nc1ccc(CN2CCS(=O)(=O)CC2)cc1)c1ccc(Cl)cc1 | -46 | -10 | -3 | 16 | -3 | x
N#C/C(=C\c1c(Cl)cccc1Cl)c1nc2ccccc2o1 | -2 | -5 | 1 | 6 | -1 | -5
CCC(=O)N1CCCc2cc(S(=O)(=O)N3CCN(c4ncccn4)CC3)ccc21 | 2 | 9 | 5 | 3 | -13 | 7
N#Cc1cc2c(=O)n3ccccc3nc2n(CC2CCCO2)c1=N (stereo unspecified) | x | x | x | 42 | x | x
O=C(O)c1ccc(N2C(=O)CC(SC(=NCc3ccc4c(c3)OCO4)Nc3ccccc3)C2=O)cc1 (stereo unspecified) | -15 | -14 | 92* | 11 | 1 | x
COc1cc(NC(=S)NC(=O)c2ccccc2F)ccc1NC(=O)c1ccco1 | 53* | 32 | 8 | 20 | 30 | -7
COc1cc(OC)cc(C(=O)N[C@H](C(=O)NCc2ccco2)C(C)C)c1 | -36 | 17 | 0 | -1 | 1 | 0
Cc1nc2ccccc2c(=O)n1NC(=O)Cc1ccccc1 | x | x | x | -7 | x | x

High-throughput results as filed in PubChem BioAssay.
